Source: PubChem BioAssay (National Center for Advancing Translational Sciences (NCATS))
FLuc counter – firefly luciferase modulation, counter-screen for miR-21 project; P08659; purified FLuc, Km substrates, luminescence inhibition; Potency, µM (doses to about 57.5 µM), for the others: at the highest dose activity change, negative = inhibition, hits mostly inhibitors; 360,000 compounds, 6.9% hits;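 also: plate controls were vehicle for no effect and reference inhibitor for full effect; nearly all actives have a fitted effect of over 55% in size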
Target sequence (P08659 whole entry, looked up): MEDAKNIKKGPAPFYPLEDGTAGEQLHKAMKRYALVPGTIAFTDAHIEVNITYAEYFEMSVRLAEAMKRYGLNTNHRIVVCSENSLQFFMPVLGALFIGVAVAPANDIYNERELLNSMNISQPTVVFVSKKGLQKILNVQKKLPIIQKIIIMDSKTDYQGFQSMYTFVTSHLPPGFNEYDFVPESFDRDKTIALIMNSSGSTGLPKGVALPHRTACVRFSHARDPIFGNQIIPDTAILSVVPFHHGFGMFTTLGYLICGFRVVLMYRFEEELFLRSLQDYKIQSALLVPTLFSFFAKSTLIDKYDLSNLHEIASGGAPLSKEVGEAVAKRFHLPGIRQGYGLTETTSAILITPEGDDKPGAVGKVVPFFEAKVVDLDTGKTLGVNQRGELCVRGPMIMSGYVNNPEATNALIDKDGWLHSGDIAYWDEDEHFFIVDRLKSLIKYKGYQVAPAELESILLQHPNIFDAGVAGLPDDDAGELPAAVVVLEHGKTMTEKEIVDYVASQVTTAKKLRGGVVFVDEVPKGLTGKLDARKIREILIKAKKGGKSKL
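Biochemical qHTS of compounds, final roughly 60 µM downward over six points, against 10 nM purified firefly luciferase using Km concentrations of substrates (10 uM D-luciferin, 10 uM ATP) in Tris acetate pH 7.5 buffer; luminescence output.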
Rab9 prom act – activates the Rab9 promoter | AID 485297 | 320,000 compounds, 2.8% hits | Potency, µM (doses to about 9.22 µM), for the others: top-dose activation, negative = inhibition, actives largely listed as activators | Huh7 Rab9 promoter-luciferase reporter, luminescence, 24 h; also: % of control where 0% means no effect; nearly all actives have a fitted effect of over 60% in size
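Stable Rab9-luc Huh7, 1500 cells/well, 2 h settle; cmpd in DMSO, 24 h, 37 °C/5% CO2; luciferase reagent 10 min RT; luminescence.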
NPC1 prom act – activators of NPC1 promoter; Huh7 NPC1 promoter luciferase reporter, 24 h; Potency, µM (series often up to 9.22 µM), for the others: at the highest dose activation, actives largely listed as activators; 320,000 compounds, 2.4% hits; AID 485313; also: % of control where 0% means no effect; nearly all actives have a fitted effect of over 60% in size
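Huh7 cells stably carrying NPC1 promoter–luciferase, plated in Opti-MEM with 10% FBS for 2 h, were exposed to compound in DMSO for 24 h at 37 °C; luciferase reagent was added for 10 min and luminescence read.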
SMN2 splice up – SMN2 splice variant enhancement; Potency, µM (series often up to 46.1 µM), without a hit: at the highest dose activity change, positive = activation, usual class: activators; AID 1458; HEK293 SMN2-luciferase splicing reporter, luminescence, 30-36 h; 210,000 compounds, 2.8% hits; also: % of control where 0% means no effect; nearly all actives have a fitted effect of over 55% in size
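HEK293 cells carry an SMN2 […]–luciferase reporter in which exon 7 inclusion puts luciferase in frame. Cells were plated 10-12 h before compound addition, then incubated 30-36 h at 37C. ONE-Glo luminescence was read; sodium butyrate at 4.5 mM final served as control.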
ELG1 genotoxic – induces genotoxicity in HEK293T cells with luciferase-tagged ELG1; 330,000 compounds, 1.3% hits; Potency, µM (highest dose often 46 µM), for the others: at the highest dose activity change, positive = activation, most hits filed as activators; HEK293T ELG1-luciferase reporter, luminescence, 16 h; also: % of control where 0% means no effect; nearly all actives have a fitted effect of over 60% in size
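DMSO vehicle served as control against compound-treated ELG1-luciferase HEK293T cells; exposure lasted 16 hr at 37 °C and 5% CO2, followed by ONE-Glo luminescence detection after 30 min.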
ELG1 repair inh – inhibitors of ELG1-dependent DNA repair in HEK293T cells; HEK293T ELG1-luciferase reporter, luminescence, 16 h; DNA damage induced by 5-fluorouridine; Potency, µM (highest dose often 46.1 µM), without a hit: at the top dose activity change, negative = inhibition, most hits filed as inhibitors; 330,000 compounds, 2.3% hits; AID 504467; also: % is scaled to controls: 0 for no effect and ±100 for the full control effect; nearly all actives have a fitted effect of over 55% in size
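Overnight (16 hr) co-exposure of 2,000 cells/well to 5-fluorouridine and compound at 37 °C preceded detection. Luciferase was quantified via ONE-Glo luminescence; loss of signal denotes inhibition.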
Numbers without * were called inactive; u = inconclusive; x = not tested or not shown; [ ] = another dose, or the depositor's remark. Hits are enriched below; roughly 9.3% of the tested compounds scored in any of these assays. Calls follow the shape of the dose curve; as a rule, active = well fitted curve in the direction sought with a large enough effect; inconclusive = small, poorly fitted or top-dose-only effect, or another doubt; inactive = no such curve, though single readings can be large; an effect the other way counts as inactive or inconclusive. Potency is read from the fitted curve at half-maximal effect.

SMILES	FLuc counter	Rab9 prom act	NPC1 prom act	SMN2 splice up	ELG1 genotoxic	ELG1 repair inh
Cc1ccc(NC(=O)c2oc3ccccc3c2NC(=O)Cc2ccccc2)cc1	2%	x	x	4%	x	x
COc1ccc(N(C)C(=O)Nc2ccc3nsnc3c2)cc1	-25%	3%	-1%	-22%	-2%	10%
COc1cccc(CNC(=O)Cn2c(=O)oc3cc(S(=O)(=O)N4CCCCCC4)ccc32)c1	1%	x	x	x	x	x
CC1=NN(C(N)=S)C(=O)C1N=Nc1c(C)cc(C)cc1C (stereo unspecified)	u	26%	-1%	-26%	u	27%
CN(C)S(=O)(=O)c1cccc(C(=O)Nc2cc(Cl)ccc2O)c1	13µM*	u	u	-13%	-1%	5%
COc1ccc(OC)c(C(=O)N2CCC(CCC(=O)NC3CC3)CC2)c1	1%	-5%	-2%	x	0%	0%
COc1ccccc1CNS(=O)(=O)c1c(C(=O)N2CCCCCC2)c(C)n(C)c1C	-2%	-1%	-4%	x	-2%[9.26 µM]	2%
Cn1c(=O)c(-c2cc(Br)ccc2N)nc2ccccc21	24µM*	u	18%	19%	u	u
Cc1ccc(-c2csc3nc(C)n(N)c(=O)c23)o1	u	u	u	4%	16µM*	u
O=C(COc1ccc(Br)cc1Br)NC(=S)Nc1cccc(CO)c1	3.8µM*	0.45µM*	0.35µM*	18µM*	7.3µM*	u
O=C(/C=C/c1ccc2c(c1)OCO2)N1CCN(c2n[nH]c(=O)[nH]c2=O)CC1	21µM*	-2%	-4%	x	2%	4%
COc1ccc(-n2c(O)c(/C=N/n3cnnc3)c3ccccc3c2=O)cc1	-24%	0%	-1%	1%	2%	-2%
COc1ccc(-c2cc(C(=O)OCC(=O)N3CCCC3)c3ccccc3n2)cc1	6µM*	15%	15%	32%	-2%	u
CCC(C)c1ccc(OCc2ccc(C(=O)OC)o2)cc1 (stereo unspecified)	u	0.5µM*	0.63µM*	x	u	u
O=C1c2ccccc2C(=O)N1CCN1CCc2ccccc21	13µM*	u	u	25%	u	u
Cc1ccccc1OCC(=O)Nc1cccc(S(=O)(=O)NC2=NCCCCC2)c1	17µM*	1%	-1%	x	26%	-1%
COc1cccc(OCc2cc(C(=O)N3CCN(c4ccccc4O)CC3)no2)c1	12µM*	3.2µM*	2.8µM*	x	u	u
CN(C)S(=O)(=O)c1ccc(C(=O)Nc2nc(-c3cccs3)cs2)cc1	0%	-8%	-2%	-78%	-19%	12µM*
O=C(Nc1ccc(Oc2cccc(C(F)(F)F)c2)nc1)c1ccco1	0%	-5%	-3%	x	-12%	10µM*
COCCCNC(=O)C[C@H]1C[C@H](C(=O)N2CCCCC2)[C@@]2(C)c3[nH]c4cc(-c5ccco5)ccc4c3CCN2C1=O	x	x	x	x	-4%	-26%
Cc1nn(-c2ccccc2)c(C)c1-c1ccccc1O	-17%	-3%	4%	x	5%	-27%
CCOc1ccc(C(=O)NCCc2ccccc2)cc1	1.1µM*	0.32µM*	0.4µM*	3.5µM*	0.58µM*	u
CC1CCN(C(=O)COC(=O)c2ccc(=O)n(Cc3ccccc3)n2)CC1	6%	-3%	-2%	x	5%	u
C/C=C(\C)C(=O)N1CC2(CC(c3cccc(NC(=O)COc4ccc(Cl)cc4)c3)=NO2)C[C@@H]1C(N)=O (stereo partly specified)	15µM*	-7%	-7%	x	0%	-2%
O=C(c1ccc2nc(Cc3cccc(Cl)c3)oc2c1)N1CCOCC1	17µM*	u	u	x	u	u
SMILES	FLuc counter	Rab9 prom act	NPC1 prom act	SMN2 splice up	ELG1 genotoxic	ELG1 repair inh
COc1ccc(NC(=S)N2CCCC2)c(OC)c1	1%	2%	-3%	3%	1%	1%
O=C(NCc1ccc(F)cc1)C1CCCN(c2nc3ccsc3c(=O)s2)C1 (stereo unspecified)	0%	-5%	1%	-5%	0%	-7%
CCN(CC)C(=O)c1sc(N2C(=O)Nc3ccccc3N2O)c(C(=O)OC)c1C	-2%	-1%	-6%	-22%	11%	0%
O=C(Nc1ccc2[nH]c(=S)sc2c1)Nc1ccccc1F	21µM*	0.13µM*	0.11µM*	x	0.58µM*	u
Cc1ccc(OC(=O)c2cccc(S(=O)(=O)N3CCCC3)c2)c(-n2nc3ccccc3n2)c1	u	4µM*	3.5µM*	11µM*	u	u
COc1ccccc1N1CCN(c2ccc(=O)n(CC(=O)O)n2)CC1	-3%	x	x	-1%	x	x
COc1ccc(OC)c(NC(=O)Nc2ccc3c(c2)CCC3)c1	27µM*	1%	2%	x	-5%	-3%
Cc1onc(-c2ccccc2)c1C(=O)OCCOc1ccc([N+](=O)[O-])cc1[N+](=O)[O-]	2%	-11%	-12%	x	-3%	15µM*
Cc1ccccc1OCCn1c(CCNC(=O)C2CCCCC2)nc2ccccc21	0%	x	x	5%	x	x
O=C(CSc1nc(-c2ccccc2)cs1)NC(=O)NCc1ccco1	-13%	-2%	2%	-23%	-9%	18µM*
CC(=O)Oc1ccc(N(C(C)=O)S(=O)(=O)c2ccc3ccccc3c2)cc1	-11%	4%	-4%	x	-6%	21µM*
CCCN(CCC)C(=O)Cn1c(=O)n(Cc2ccc(C(=O)NCCc3ccc(OC)c(OC)c3)cc2)c(=O)c2ccccc21	-17%	x	x	-12%	x	x
CC(C)C(=O)Nc1ccc(NC(=O)c2cccc(F)c2)cn1	u	2.8µM*	27%	10%	u	u
